Data published in ChEMBL document CHEMBL3988442, “University of Dundee, Small-Polar-MMV Screening Library” (2021).
For some assays here: Results with a measured potency or affinity are listed apart.

Assays:
Parameters in all cases: scale not given: direction of the effect not stated beside the values
[1] = biological target: Protein translocase subunit SecA (Escherichia coli (strain K12)) (UniProt P10408); experiment: Assay to Identify E. coli SecA ATPase Inhibitors; assay type: functional; settings: 30 µM
Sequence of Protein translocase subunit SecA (Escherichia coli (strain K12)) (P10408 whole entry): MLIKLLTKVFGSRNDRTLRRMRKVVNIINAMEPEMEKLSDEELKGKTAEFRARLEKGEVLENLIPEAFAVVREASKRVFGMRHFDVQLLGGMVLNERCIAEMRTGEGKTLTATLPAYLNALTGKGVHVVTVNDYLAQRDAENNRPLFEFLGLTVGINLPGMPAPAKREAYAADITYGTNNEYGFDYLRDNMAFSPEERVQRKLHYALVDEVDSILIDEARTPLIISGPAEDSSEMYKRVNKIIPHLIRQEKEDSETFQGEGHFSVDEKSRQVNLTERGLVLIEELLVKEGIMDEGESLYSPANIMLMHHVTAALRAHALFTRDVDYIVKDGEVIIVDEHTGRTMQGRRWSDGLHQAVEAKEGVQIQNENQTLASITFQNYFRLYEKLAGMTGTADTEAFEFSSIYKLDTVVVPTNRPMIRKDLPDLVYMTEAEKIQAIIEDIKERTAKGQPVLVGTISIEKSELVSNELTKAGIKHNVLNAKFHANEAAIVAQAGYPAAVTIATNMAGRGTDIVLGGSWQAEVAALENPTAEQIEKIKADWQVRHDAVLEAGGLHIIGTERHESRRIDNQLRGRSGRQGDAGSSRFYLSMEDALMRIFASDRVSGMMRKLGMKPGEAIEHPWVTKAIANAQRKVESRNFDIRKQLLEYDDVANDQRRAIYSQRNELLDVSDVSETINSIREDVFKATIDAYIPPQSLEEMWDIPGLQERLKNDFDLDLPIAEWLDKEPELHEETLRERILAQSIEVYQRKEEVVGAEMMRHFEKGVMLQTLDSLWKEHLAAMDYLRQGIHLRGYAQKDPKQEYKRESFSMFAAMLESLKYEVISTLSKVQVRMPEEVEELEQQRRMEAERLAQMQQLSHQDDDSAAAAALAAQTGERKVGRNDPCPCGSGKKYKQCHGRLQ

[2] = biological target: T1, Ubiquitin-activating enzyme e1, putative (Leishmania donovani (strain BPK282A1)) (UniProt E9BSI1); experiment: Leishmania donovani Ubiquitin Activating Enzyme (LdE1); assay type: functional; settings: 30 µM
T1 sequence (whole entry): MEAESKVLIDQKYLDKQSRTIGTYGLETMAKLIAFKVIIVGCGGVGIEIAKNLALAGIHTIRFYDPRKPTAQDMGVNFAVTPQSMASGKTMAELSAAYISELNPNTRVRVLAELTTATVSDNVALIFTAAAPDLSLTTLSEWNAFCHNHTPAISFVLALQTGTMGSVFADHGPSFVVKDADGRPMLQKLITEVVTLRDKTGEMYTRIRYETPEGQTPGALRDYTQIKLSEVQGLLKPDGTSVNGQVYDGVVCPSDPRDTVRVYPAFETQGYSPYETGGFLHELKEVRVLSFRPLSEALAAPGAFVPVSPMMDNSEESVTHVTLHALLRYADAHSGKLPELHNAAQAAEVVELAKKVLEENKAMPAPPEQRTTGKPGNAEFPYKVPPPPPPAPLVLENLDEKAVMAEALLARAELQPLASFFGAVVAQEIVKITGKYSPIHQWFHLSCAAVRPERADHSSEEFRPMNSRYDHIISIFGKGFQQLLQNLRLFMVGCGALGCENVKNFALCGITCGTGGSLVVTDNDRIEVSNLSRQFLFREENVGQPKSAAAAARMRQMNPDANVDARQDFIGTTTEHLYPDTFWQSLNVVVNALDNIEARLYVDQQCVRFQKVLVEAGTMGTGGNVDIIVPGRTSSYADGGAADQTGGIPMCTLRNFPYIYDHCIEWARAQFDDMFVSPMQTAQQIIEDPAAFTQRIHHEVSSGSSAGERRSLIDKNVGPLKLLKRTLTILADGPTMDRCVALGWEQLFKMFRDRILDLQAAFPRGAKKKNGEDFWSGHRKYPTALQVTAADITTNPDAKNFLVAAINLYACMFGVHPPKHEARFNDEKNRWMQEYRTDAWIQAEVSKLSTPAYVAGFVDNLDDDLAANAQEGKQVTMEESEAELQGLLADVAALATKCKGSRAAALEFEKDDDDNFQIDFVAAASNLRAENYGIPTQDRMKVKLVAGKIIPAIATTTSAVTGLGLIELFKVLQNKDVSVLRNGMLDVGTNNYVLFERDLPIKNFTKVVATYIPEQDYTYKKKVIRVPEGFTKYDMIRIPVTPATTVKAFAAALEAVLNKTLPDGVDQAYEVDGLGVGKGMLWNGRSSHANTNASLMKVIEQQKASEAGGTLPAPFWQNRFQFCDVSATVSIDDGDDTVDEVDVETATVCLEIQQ

[3] = biological target: AMP-activated protein kinase, AMPK (Homo sapiens) (UniProt P54646+O43741+P54619+Q9UGJ0+Q9Y478+Q13131+Q9UGI9); experiment: AMP-dependent Kinase enzyme assay. An in vitro enzyme assay that detects ADP turnover that is directly proportional to AMPK activity. This uses naive AMPK that is activated during the assay with MK-8722; assay type: functional; settings: 30 µM
[4] = biological target: Sialic acid-binding Ig-like lectin 9 (Homo sapiens) (UniProt Q9Y336); experiment: Hs-Siglec9 ALPHAscreen SOP 20170721; settings: 10 µM
Sequence of Sialic acid-binding Ig-like lectin 9 (Homo sapiens) (Q9Y336 whole entry): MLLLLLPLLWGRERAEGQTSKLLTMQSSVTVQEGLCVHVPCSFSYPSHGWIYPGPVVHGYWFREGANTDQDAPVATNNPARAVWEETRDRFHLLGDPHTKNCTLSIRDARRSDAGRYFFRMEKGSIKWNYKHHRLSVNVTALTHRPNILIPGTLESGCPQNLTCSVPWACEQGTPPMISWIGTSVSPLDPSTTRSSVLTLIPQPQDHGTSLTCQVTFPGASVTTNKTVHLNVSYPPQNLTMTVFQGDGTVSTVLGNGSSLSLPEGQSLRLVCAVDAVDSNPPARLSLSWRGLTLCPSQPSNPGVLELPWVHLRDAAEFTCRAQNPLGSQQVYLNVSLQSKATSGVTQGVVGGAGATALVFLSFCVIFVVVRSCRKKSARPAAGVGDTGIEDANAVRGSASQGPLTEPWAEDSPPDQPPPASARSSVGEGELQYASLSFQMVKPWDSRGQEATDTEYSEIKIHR

Trypanosoma cruzi = experiment: Trypanosoma cruzi phosphomannomutase and mannose-1-phosphate guanylyltransferase assay; assay type: functional; settings: 10 µM
[5] = biological target: T2, Arginase-2, mitochondrial (Homo sapiens) (UniProt P78540); experiment: in vitro enzyme assay to detect the production of urea directly proportional to the activity of Arginase II; assay type: functional; settings: 33.3 µM; also: in the data most compounds retested in dose-response had high values
T2 sequence (whole entry): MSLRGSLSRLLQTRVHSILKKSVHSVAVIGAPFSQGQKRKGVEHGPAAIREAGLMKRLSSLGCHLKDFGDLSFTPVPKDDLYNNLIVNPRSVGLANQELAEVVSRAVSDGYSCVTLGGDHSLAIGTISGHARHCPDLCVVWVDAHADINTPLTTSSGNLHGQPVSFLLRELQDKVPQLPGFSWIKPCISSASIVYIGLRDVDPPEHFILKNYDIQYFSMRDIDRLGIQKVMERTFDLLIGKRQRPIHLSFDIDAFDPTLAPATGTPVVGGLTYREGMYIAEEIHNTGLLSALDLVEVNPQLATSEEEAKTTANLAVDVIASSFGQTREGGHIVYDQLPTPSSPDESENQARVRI

[6] = biological target: T3, Proteasome subunit beta (Trypanosoma cruzi) (UniProt O96673); experiment: Trypanosoma cruzi proteasome chymotrypsin-like activity (TcProtChymo) assay.; also: in the data most compounds retested in dose-response had high values; assay type: functional; settings: 9.37 µM
T3 sequence (whole entry): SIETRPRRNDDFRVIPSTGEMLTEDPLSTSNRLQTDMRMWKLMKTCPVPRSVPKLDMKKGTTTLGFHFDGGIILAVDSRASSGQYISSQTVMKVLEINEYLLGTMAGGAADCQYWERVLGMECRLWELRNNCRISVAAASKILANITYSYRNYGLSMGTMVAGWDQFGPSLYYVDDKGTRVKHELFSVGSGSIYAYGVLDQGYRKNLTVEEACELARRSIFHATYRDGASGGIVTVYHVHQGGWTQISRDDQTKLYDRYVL

Homo sapiens = species on record: Homo sapiens; experiment: To identify inhibition of the IFN signalling (Jak-Stat) pathway via expression of an eGFP reporter gene under the control of an IFN-stimulated response element (ISRE) containing MxA promoter.; assay type: functional; settings: 30 µM
[7] = biological target: T4, Tyrosyl-tRNA synthetase, putative (Trypanosoma cruzi (strain CL Brener)) (UniProt Q4DSP6); experiment: Trypanosoma cruzi tyrosyl tRNA synthetase (TcYRS) _High Tyrosine SOP; assay type: functional; settings: 30 µM; also: in the data most compounds retested in dose-response had high values
T4 sequence (whole entry): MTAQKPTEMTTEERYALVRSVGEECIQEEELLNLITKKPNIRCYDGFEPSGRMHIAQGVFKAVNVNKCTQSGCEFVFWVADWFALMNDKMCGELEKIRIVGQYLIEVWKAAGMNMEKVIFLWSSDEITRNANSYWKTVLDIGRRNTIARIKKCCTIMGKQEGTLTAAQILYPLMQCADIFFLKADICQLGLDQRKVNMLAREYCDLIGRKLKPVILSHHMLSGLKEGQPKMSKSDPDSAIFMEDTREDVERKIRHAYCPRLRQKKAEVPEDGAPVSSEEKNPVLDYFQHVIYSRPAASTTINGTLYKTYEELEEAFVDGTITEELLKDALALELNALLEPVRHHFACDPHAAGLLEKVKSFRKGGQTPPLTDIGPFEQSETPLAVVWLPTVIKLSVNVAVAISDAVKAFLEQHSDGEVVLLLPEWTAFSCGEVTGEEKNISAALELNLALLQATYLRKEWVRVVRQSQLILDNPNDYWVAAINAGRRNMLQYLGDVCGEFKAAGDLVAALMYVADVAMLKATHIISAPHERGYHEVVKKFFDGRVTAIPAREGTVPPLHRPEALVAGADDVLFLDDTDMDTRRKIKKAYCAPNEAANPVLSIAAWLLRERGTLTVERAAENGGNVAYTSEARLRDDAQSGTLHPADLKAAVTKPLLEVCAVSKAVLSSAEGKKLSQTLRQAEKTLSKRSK

[8] = biological target: T4, Tyrosyl-tRNA synthetase, putative (Trypanosoma cruzi (strain CL Brener)); experiment: Trypanosoma cruzi tyrosyl tRNA synthetase (TcYRS) SOP; assay type: functional; settings: 30 µM
[9] = biological target: Chromo domain-containing protein 1 (Saccharomyces cerevisiae (strain ATCC 204508 / S288c) (Baker's yeast)) (UniProt P32657); experiment: ScCHD-1 Enzyme Inhibition Assay; assay type: functional; settings: 30 µM; also: in the data most compounds retested in dose-response had high values
Sequence of Chromo domain-containing protein 1 (Saccharomyces cerevisiae (strain ATCC 204508 / S288c) (Baker's yeast)) (P32657 whole entry, the tested form may be a part): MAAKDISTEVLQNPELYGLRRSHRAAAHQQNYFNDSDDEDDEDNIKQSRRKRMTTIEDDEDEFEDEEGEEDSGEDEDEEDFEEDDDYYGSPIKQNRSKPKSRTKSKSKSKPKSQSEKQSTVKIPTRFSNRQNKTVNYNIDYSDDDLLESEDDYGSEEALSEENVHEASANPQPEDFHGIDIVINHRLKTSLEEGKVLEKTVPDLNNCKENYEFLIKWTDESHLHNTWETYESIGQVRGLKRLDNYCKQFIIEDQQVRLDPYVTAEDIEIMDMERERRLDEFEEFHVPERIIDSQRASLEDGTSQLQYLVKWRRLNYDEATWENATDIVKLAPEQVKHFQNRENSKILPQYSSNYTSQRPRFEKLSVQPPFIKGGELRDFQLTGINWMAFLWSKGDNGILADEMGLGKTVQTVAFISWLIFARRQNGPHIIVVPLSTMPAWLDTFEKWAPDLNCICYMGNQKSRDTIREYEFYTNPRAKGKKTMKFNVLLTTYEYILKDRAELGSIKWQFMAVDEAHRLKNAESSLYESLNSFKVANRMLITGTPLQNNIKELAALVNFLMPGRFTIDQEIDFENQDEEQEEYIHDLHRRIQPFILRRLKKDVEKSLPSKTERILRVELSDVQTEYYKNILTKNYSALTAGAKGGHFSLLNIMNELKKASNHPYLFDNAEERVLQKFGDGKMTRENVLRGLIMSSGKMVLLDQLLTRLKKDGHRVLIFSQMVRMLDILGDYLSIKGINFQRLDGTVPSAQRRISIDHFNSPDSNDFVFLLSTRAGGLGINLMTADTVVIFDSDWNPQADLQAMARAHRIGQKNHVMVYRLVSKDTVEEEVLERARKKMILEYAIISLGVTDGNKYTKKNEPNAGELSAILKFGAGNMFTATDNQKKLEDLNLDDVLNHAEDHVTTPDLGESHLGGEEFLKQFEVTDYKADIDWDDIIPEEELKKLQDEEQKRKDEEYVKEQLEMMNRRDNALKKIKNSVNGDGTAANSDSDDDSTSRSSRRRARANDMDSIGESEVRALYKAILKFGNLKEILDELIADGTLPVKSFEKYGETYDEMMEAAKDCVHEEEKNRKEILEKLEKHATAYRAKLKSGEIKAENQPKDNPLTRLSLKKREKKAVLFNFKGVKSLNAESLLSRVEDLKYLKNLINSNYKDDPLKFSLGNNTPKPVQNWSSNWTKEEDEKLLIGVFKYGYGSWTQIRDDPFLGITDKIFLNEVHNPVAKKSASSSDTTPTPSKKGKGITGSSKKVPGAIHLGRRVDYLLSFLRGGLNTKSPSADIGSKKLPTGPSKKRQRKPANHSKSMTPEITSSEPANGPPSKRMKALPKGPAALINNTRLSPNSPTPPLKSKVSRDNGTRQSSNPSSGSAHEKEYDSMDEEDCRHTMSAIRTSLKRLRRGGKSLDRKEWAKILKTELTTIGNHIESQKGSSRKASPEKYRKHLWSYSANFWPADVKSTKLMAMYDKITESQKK

Row | SMILES | Percent Effect [1] [%] | Percent Effect [2] [%] | Percent Effect [3] [%] | Percent Effect [4] [%] | Percent Effect (Trypanosoma cruzi) [%] | Percent Effect [5] [%] | Percent Effect [6] [%] | Percent Effect (Homo sapiens) [%] | Percent Effect [7] [%] | Percent Effect [8] [%] | Percent Effect [9] [%]
1 | OC[C@H]1CC[C@]2(CC1)CN(Cc1ccccn1)Cc1ccccc1O2 | -1.22 | 1.35 | 15.4 | 4.6 | -3.56 | 1.16 | 1.25 | 5.31 | 5.38 | 3.9 | -8.96
2 | CCn1cc(N2Cc3nc(N4CCN(C)CC4)ncc3C2=O)cn1 | -4.57 | 4 | 4.85 | 8.98 | -1.97 | -13.2 | 15.2 | -0.771 | 6.35 | 12.8 | -11.9
3 | CN(C)C(=O)N1C[C@H](Oc2ccccn2)[C@H]2OCCC[C@H]21 | 0.276 | 0 | 4.78 | 2.55 | -2.27 | 0.645 | 3.65 | -2.96 | 3.17 | 3.85 | -3.5
4 | Cc1nn(C)c(C)c1C1CCCN1Cc1nc(-c2ccco2)no1 (stereo unspecified) | -1.05 | 10.8 | -11.3 | 7.16 | 4.18 | -2.03 | 3.23 | 26.2 | 10.9 | 23.2 | -7.01
5 | O=C(CC1CC1)NCc1cn2c(n1)CN(CC1CC1)CC2 | -3.1 | 13.3 | 16.6 | -9.15 | -3.54 | 1.63 | 10.7 | 3.1 | -3.19 | 8.97 | -5.22
6 | Cn1ccnc1SCc1nc(C(C)(C)NC(=O)OC(C)(C)C)no1 | -5.41 | 18.7 | -1.15 | 21.2 | 5.94 | 2.08 | 10.6 | 21.2 | 6.01 | 16.1 | -9.46
7 | Cc1scc(C(=O)N2CCC3(CC(=O)NC3=O)C2)c1-c1ccccc1 (stereo unspecified) | -2.27 | 5.41 | 3.06 | 1.45 | 1.35 | 2.86 | 12.2 | 0.902 | 8.99 | 9.76 | -5.21
8 | COCCN(Cc1ccoc1)C(=O)c1c(F)cccc1Cl | -4.43 | 5.2 | 10.7 | 9.59 | -5.62 | 5.81 | 2.44 | -5.55 | 3.17 | 11.5 | -5.12
9 | COCC(=O)N1CCC[C@]2(C(=O)N(C)C)CN(c3ccccn3)C[C@@H]2C1 | -2.73 | 5.33 | -3.72 | 0.562 | 5.02 | -50.4 | 16.2 | -8.04 | 6.25 | 5 | -8.42
10 | O=C1N(Cc2cccc(F)c2F)CCCC1(O)CN1CCCOCC1 (stereo unspecified) | -6.11 | -5.33 | -3.73 | 6.26 | 1.46 | 0 | 5.06 | 5.93 | 4.92 | 11.1 | -4.58
11 | COCCN1CCCC(c2nc3c([nH]2)CC(C)(C)CNC3=O)C1 (stereo unspecified) | 0.299 | 5.41 | -1.1 | 13.4 | 2.32 | 25.2 | 12.4 | 10.5 | 5.82 | 9.76 | 0.619
12 | CCCc1nnsc1C(=O)NCC1CCN(S(C)(=O)=O)CC1 | -4.49 | 16.4 | -9.31 | 9.94 | 1.57 | 0.455 | 20.1 | 9.73 | 7.53 | 17.5 | -6.78
13 | O=S(=O)(Cc1ccccc1)NCc1ccco1 | -2.2 | -1.39 | 13.3 | 0.175 | 0.68 | 0 | -1.4 | 6.12 | 3.16 | 2.56 | 0.387
14 | Cc1ccc(C(=O)N2CCN(Cc3nc(C(C)C)no3)CC2)c(=O)[nH]1 | -7.78 | 2.7 | -5.78 | 5.72 | -4.36 | -2.77 | -4.49 | 13.8 | 1.98 | 1.22 | 7.95
15 | CC(Cn1ccnc1)NC(=O)NCCc1ccccn1 (stereo unspecified) | -1.01 | 21.1 | -0.947 | -4.27 | 1.69 | -2.3 | 21.2 | 6.74 | 5.39 | 21.9 | -8.97
16 | O=C(c1cnccn1)N1CCc2onc(CN3CCOCC3)c2C1 | -1.8 | 0 | 11.9 | -11 | -6.75 | 2.87 | 11.8 | 13.9 | 1.08 | 2.56 | -5.16
